# In the supplement of paper PMC6897291:
# How the values were obtained:
# [1] = system: RIVA; assay: growth inhibition by drug plus 177Lu-lilotomab satetraxetan (1 - RLU/untreated control) (fraction); higher = stronger inhibition; settings: 177Lu-lilotomab satetraxetan 0.5 ug/ml
# In short: (§1)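 Plates pre-printed with the Selleck Cambridge Cancer Compound library at 10/100 nM (RIVA) or 10/1,000 nM (U-2932) received 3,000 cells/well. These cells had been washed after 18 h untreated or with a radiolabelled anti-CD37 antibody conjugate (~600 MBq/mg; 0.5 µg/ml RIVA, 1 µg/ml U-2932). Growth inhibition was obtained from RealTime-Glo luminescence in relation to untreated no-drug wells. Each daily read from day 3, taken after 1 h at 37°C, was converted as 1 − RLU/mean of 48 such wells per plate.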
# [2] = system: U-2932; assay: growth inhibition by drug alone (1 - RLU/untreated control) (fraction); higher = stronger inhibition; settings: 177Lu-lilotomab satetraxetan 0 ug/ml
# In short: as §1
# [3] = system: RIVA; assay: as above; settings: 177Lu-lilotomab satetraxetan 0 ug/ml
# In short: as §1
# [4] = system: U-2932; assay: growth inhibition by drug plus 177Lu-lilotomab satetraxetan (1 - RLU/untreated control) (fraction); higher = stronger inhibition; settings: 177Lu-lilotomab satetraxetan 1 ug/ml
# In short: as §1
SMILES,"growth inhibition by drug plus 177Lu-lilotomab satetraxetan ([1]; 100 nM, time (day): 5)","growth inhibition by drug plus 177Lu-lilotomab satetraxetan ([1]; 100 nM, time (day): 6)","growth inhibition by drug alone ([2]; 10 nM, time (day): 3)","growth inhibition by drug alone ([2]; 10 nM, time (day): 4)","growth inhibition by drug alone ([2]; 10 nM, time (day): 5)","growth inhibition by drug alone ([2]; 10 nM, time (day): 6)","growth inhibition by drug alone ([2]; 1000 nM, time (day): 3)","growth inhibition by drug alone ([2]; 1000 nM, time (day): 4)","growth inhibition by drug alone ([2]; 1000 nM, time (day): 5)","growth inhibition by drug alone ([2]; 1000 nM, time (day): 6)","growth inhibition by drug alone ([3]; 10 nM, time (day): 3)","growth inhibition by drug alone ([3]; 10 nM, time (day): 4)","growth inhibition by drug alone ([3]; 10 nM, time (day): 5)","growth inhibition by drug alone ([3]; 10 nM, time (day): 6)","growth inhibition by drug alone ([3]; 100 nM, time (day): 3)","growth inhibition by drug alone ([3]; 100 nM, time (day): 4)","growth inhibition by drug alone ([3]; 100 nM, time (day): 5)","growth inhibition by drug alone ([3]; 100 nM, time (day): 6)","growth inhibition by drug plus 177Lu-lilotomab satetraxetan ([4]; 10 nM, time (day): 3)","growth inhibition by drug plus 177Lu-lilotomab satetraxetan ([4]; 10 nM, time (day): 4)","growth inhibition by drug plus 177Lu-lilotomab satetraxetan ([4]; 10 nM, time (day): 5)","growth inhibition by drug plus 177Lu-lilotomab satetraxetan ([4]; 10 nM, time (day): 6)","growth inhibition by drug plus 177Lu-lilotomab satetraxetan ([4]; 1000 nM, time (day): 3)","growth inhibition by drug plus 177Lu-lilotomab satetraxetan ([4]; 1000 nM, time (day): 4)","growth inhibition by drug plus 177Lu-lilotomab satetraxetan ([4]; 1000 nM, time (day): 5)","growth inhibition by drug plus 177Lu-lilotomab satetraxetan ([4]; 1000 nM, time (day): 6)","growth inhibition by drug plus 177Lu-lilotomab satetraxetan ([1]; 10 nM, time (day): 3)","growth inhibition by drug plus 177Lu-lilotomab satetraxetan ([1]; 10 nM, time (day): 4)","growth inhibition by drug plus 177Lu-lilotomab satetraxetan ([1]; 10 nM, time (day): 5)","growth inhibition by drug plus 177Lu-lilotomab satetraxetan ([1]; 10 nM, time (day): 6)","growth inhibition by drug plus 177Lu-lilotomab satetraxetan ([1]; 100 nM, time (day): 3)","growth inhibition by drug plus 177Lu-lilotomab satetraxetan ([1]; 100 nM, time (day): 4)"
COc1cc(Nc2c(C#N)cnc3cc(OCCCN4CCN(C)CC4)c(OC)cc23)c(Cl)cc1Cl [Bosutinib (SKI-606)],0.378,0.403,,,,,,,,,,,,,,,,,,,,,,,,,,,,,,
CCN(CC)CCCCNc1ncc2cc(-c3cc(OC)cc(OC)c3)c(NC(=O)NC(C)(C)C)nc2n1,0.445,0.439,-0.118,-0.118,-0.0732,-0.00128,-0.114,-0.0849,-0.071,0.0716,-0.21,-0.246,-0.227,-0.211,-0.356,-0.38,-0.379,-0.398,-0.0428,0.00417,0.0568,0.152,-0.156,-0.0951,-0.0251,0.158,0.539,0.564,0.587,0.597,0.393,0.447
NC(=O)Nc1cc(-c2cccc(F)c2)sc1C(=O)N[C@H]1CCCNC1,0.178,0.185,0.0534,0.00627,-0.197,-0.0587,0.942,0.955,0.959,0.962,0.0596,0.0145,-0.0537,-0.23,0.0812,0.0623,0.0116,-0.14,-0.0183,0.0423,0.122,0.155,0.964,0.971,0.974,0.978,0.318,0.362,0.396,0.43,0.139,0.161
CC1(CN2CCC(n3c(=O)[nH]c4ccccc43)CC2)OCc2ccccc2-n2cccc21 (centres undefined),0.6,0.609,-0.00689,-0.027,-0.0586,-0.0906,-0.241,-0.0399,-0.126,-0.115,-0.0853,-0.102,-0.143,-0.225,-0.307,-0.303,-0.319,-0.374,-0.0386,0.0346,0.0781,0.0987,-0.0292,0.0476,0.0675,0.175,0.576,0.59,0.612,0.612,0.521,0.568
COc1cc2c(cc1OC)CN(CCc1ccc(NC(=O)c3cccc4c(=O)c5cccc(OC)c5[nH]c34)cc1)CC2 [Elacridar],0.424,0.403,-0.00987,0.00491,0.00725,0.0766,0.114,0.0649,0.000978,-0.0858,-0.196,-0.178,-0.24,-0.531,-0.21,-0.258,-0.283,-0.457,-0.0285,0.00551,0.0106,0.107,0.0477,0.0502,0.0374,-0.0614,0.3,0.468,0.491,0.503,0.263,0.407
O=c1cc(N2CCOCC2)oc2c(-c3ccccc3)cccc12,0.473,0.446,0.0578,0.0496,-0.0145,-0.0318,0.0577,0.0696,0.0149,-0.0509,0.12,0.0305,-0.0125,-0.181,0.0387,0.0134,-0.0363,-0.116,0.00353,0.0372,0.0314,0.0726,0.0169,0.0857,0.0428,0.0454,0.442,0.529,0.563,0.58,0.423,0.463
COc1cc2/c(=N/c3ccc(Br)cc3F)nc[nH]c2cc1OCC1CCN(C)CC1 [Vandetanib (Zactima)],0.373,0.355,-0.05,-0.0325,-0.0228,0.016,-0.236,-0.171,-0.167,-0.12,-0.203,-0.201,-0.23,-0.529,-0.273,-0.353,-0.318,-0.441,-0.0662,-0.0404,-0.009,0.0527,-0.276,-0.164,-0.119,-0.041,0.331,0.49,0.516,0.535,0.268,0.377
